Reference: PubChem BioAssay AID1159580 (chemical genetic matrix, 2015)
Hit rate of the full screen: of about 5,500 compounds, about 2,000 (36%) were called active. Another 18% or so got no clear call; they are omitted. Rule as the data show it: active = normalized growth mostly below about 0.91 (no sharp cut-off); inconclusive = no clear call, values can overlap the other calls; inactive = mostly above about 0.92. The list shows a part of the results.

Experiment: chemical genetic growth profiling, strain panel (AID 1159580);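 also: tested at 20 µM; growth read once vehicle control cultures reached saturation at 30 °C; 1 = growth at the plate median or of vehicle wells; lower values mean less growth of the strain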
Details: growth OD
[1] = S. cerevisiae deletion strains, locus YDL101C, strain DUN1, stronger effect = lower value
[2] = S. cerevisiae deletion strains, locus YHR030C, strain SLT2, stronger effect = lower value

Measured: normalized growth

O=C(O)CC(CC(=O)O)c1ccc(C(F)(F)F)cc1
inactive: S. cerevisiae deletion strains, locus YAL013W, strain DEP1, stronger effect = lower value 0.994 | S. cerevisiae deletion strains, locus YBR229C, strain ROT2, stronger effect = lower value 1 | S. cerevisiae deletion strains, locus YCL061C, strain MRC1, stronger effect = lower value 0.981 | [1] 0.999 | S. cerevisiae deletion strains, locus YDR150W, strain NUM1, stronger effect = lower value 0.938 | S. cerevisiae deletion strains, locus YEL061C, strain CIN8, stronger effect = lower value 1.01 | S. cerevisiae deletion strains, locus YGR078C, strain PAC10, stronger effect = lower value 0.993 | S. cerevisiae deletion strains, locus YGR229C, strain SMI1, stronger effect = lower value 0.985 | [2] 1.03 | S. cerevisiae deletion strains, locus YHR087W, strain rtc3, stronger effect = lower value 1 | S. cerevisiae deletion strains, locus YJR043C, strain POL32, stronger effect = lower value 0.991 | S. cerevisiae deletion strains, locus YJR075W, strain HOC1, stronger effect = lower value 0.993 | S. cerevisiae deletion strains, locus YKL190W, strain CNB1, stronger effect = lower value 1 | S. cerevisiae deletion strains, locus YLR039C, strain RIC1, stronger effect = lower value 1.02 | S. cerevisiae deletion strains, locus YLR058C, strain SHM2 (second series), stronger effect = lower value 0.999 | S. cerevisiae deletion strains, locus YLR085C, strain ARP6, stronger effect = lower value 1.02 | S. cerevisiae deletion strains, locus YLR262C, strain YPT6, stronger effect = lower value 1.01 | S. cerevisiae deletion strains, locus YML094W, strain GIM5, stronger effect = lower value 1.02 | S. cerevisiae deletion strains, locus YMR219W, strain ESC1, stronger effect = lower value 0.999 | S. cerevisiae deletion strains, locus YMR263W, strain SAP30, stronger effect = lower value 0.993 | S. cerevisiae deletion strains, locus YNL153C, strain GIM3, stronger effect = lower value 0.99 | S. cerevisiae deletion strains, locus YNL298W, strain CLA4 (second series), stronger effect = lower value 1.04 | S. cerevisiae deletion strains, locus YNL322C, strain KRE1, stronger effect = lower value 1.01 | S. cerevisiae deletion strains, locus YNR030W, strain Alg12, stronger effect = lower value 1.02 | S. cerevisiae deletion strains, locus YPL055C, strain LGE1, stronger effect = lower value 0.918 | S. cerevisiae deletion strains, locus YPL241C, strain CIN2, stronger effect = lower value 1.04 | S. cerevisiae deletion strains, locus YPR135W, strain CTF4, stronger effect = lower value 0.963 | S. cerevisiae strains, strain wild type, stronger effect = lower value 0.995

OC(c1ccc(C(F)(F)F)cc1)c1cccc(C(F)(F)F)c1 (centres undefined)
active: S. cerevisiae deletion strains, locus YLR113W, strain HOG1, stronger effect = lower value 0.789 | S. cerevisiae deletion strains, locus YPL256C, strain CLN2, stronger effect = lower value 0.839
inactive: S. cerevisiae deletion strains, locus YAR019C, strain CDC15, stronger effect = lower value 0.972 | S. cerevisiae deletion strains, locus YBL105C, strain PKC1, stronger effect = lower value 0.973 | S. cerevisiae deletion strains, locus YBR135W, strain CKS1, stronger effect = lower value 0.973 | S. cerevisiae deletion strains, locus YBR136W, strain MEC1, stronger effect = lower value 0.967 | S. cerevisiae deletion strains, locus YBR160W, strain CDC28, stronger effect = lower value 0.969 | S. cerevisiae deletion strains, locus YDL017W, strain CDC7, stronger effect = lower value 0.964 | S. cerevisiae deletion strains, locus YDL028C, strain MPS1, stronger effect = lower value 0.974 | [1] 0.975 | S. cerevisiae deletion strains, locus YDL108W, strain KIN28, stronger effect = lower value 0.968 | S. cerevisiae deletion strains, locus YDL132W, strain cdc53, stronger effect = lower value 0.974 | S. cerevisiae deletion strains, locus YDL214C, strain PRR2, stronger effect = lower value 0.985 | S. cerevisiae deletion strains, locus YDR052C, strain DBF4, stronger effect = lower value 0.977 | S. cerevisiae deletion strains, locus YDR054C, strain cdc34, stronger effect = lower value 0.974 | S. cerevisiae deletion strains, locus YDR226W, strain ADK1, stronger effect = lower value 0.977 | S. cerevisiae deletion strains, locus YDR477W, strain SNF1, stronger effect = lower value 0.999 | S. cerevisiae deletion strains, locus YER123W, strain YCK3, stronger effect = lower value 0.945 | S. cerevisiae deletion strains, locus YER133W, strain GLC7, stronger effect = lower value 0.992 | S. cerevisiae deletion strains, locus YFL009W, strain cdc4, stronger effect = lower value 0.981 | S. cerevisiae deletion strains, locus YFL029C, strain CAK1, stronger effect = lower value 0.962 | S. cerevisiae deletion strains, locus YFR003C, strain YPI1, stronger effect = lower value 0.969 | S. cerevisiae deletion strains, locus YFR019W, strain FAB1, stronger effect = lower value 1 | S. cerevisiae deletion strains, locus YFR028C, strain CDC14, stronger effect = lower value 0.975 | S. cerevisiae deletion strains, locus YGR040W, strain KSS1, stronger effect = lower value 0.984 | S. cerevisiae deletion strains, locus YGR052W, strain FMP48, stronger effect = lower value 1 | S. cerevisiae deletion strains, locus YGR092W, strain DBF2, stronger effect = lower value 0.948 | [2] 0.867 | S. cerevisiae deletion strains, locus YHR079C, strain IRE1, stronger effect = lower value 0.885 | S. cerevisiae deletion strains, locus YHR082C, strain KSP1, stronger effect = lower value 1.09 | S. cerevisiae deletion strains, locus YHR205W, strain SCH9, stronger effect = lower value 0.949 | S. cerevisiae deletion strains, locus YIL147C, strain SLN1, stronger effect = lower value 0.971 | S. cerevisiae deletion strains, locus YJL095W, strain BCK1, stronger effect = lower value 0.953 | S. cerevisiae deletion strains, locus YJL128C, strain PBS2, stronger effect = lower value 0.942 | S. cerevisiae deletion strains, locus YJL157C, strain FAR1, stronger effect = lower value 1.01 | S. cerevisiae deletion strains, locus YJR016C, strain ILV3, stronger effect = lower value 0.984 | S. cerevisiae deletion strains, locus YJR066W, strain TOR1 (second series), stronger effect = lower value 1.04 | S. cerevisiae deletion strains, locus YJR066W, strain TOR1, stronger effect = lower value 1.05 | S. cerevisiae deletion strains, locus YKL048C, strain ELM1, stronger effect = lower value 0.977 | S. cerevisiae deletion strains, locus YKL067W, strain YNK1, stronger effect = lower value 0.992 | S. cerevisiae deletion strains, locus YKL101W, strain HSL1, stronger effect = lower value 0.97 | S. cerevisiae deletion strains, locus YKL193C, strain SDS22, stronger effect = lower value 0.973 | S. cerevisiae deletion strains, locus YKL203C, strain TOR2, stronger effect = lower value 1.02 | S. cerevisiae deletion strains, locus YLR133W, strain CKI1, stronger effect = lower value 0.999 | S. cerevisiae deletion strains, locus YLR403W, strain SFP1, stronger effect = lower value 1.04 | S. cerevisiae deletion strains, locus YML070W, strain DAK1, stronger effect = lower value 0.96 | S. cerevisiae deletion strains, locus YMR001C, strain CDC5, stronger effect = lower value 0.973 | S. cerevisiae deletion strains, locus YMR205C, strain PFK2 (second series), stronger effect = lower value 0.993 | S. cerevisiae deletion strains, locus YMR277W, strain FCP1, stronger effect = lower value 0.974 | S. cerevisiae deletion strains, locus YNL006W, strain LST8, stronger effect = lower value 0.966 | S. cerevisiae deletion strains, locus YNL020C, strain ARK1, stronger effect = lower value 0.998 | S. cerevisiae deletion strains, locus YNL161W, strain CBK1, stronger effect = lower value 0.984 | S. cerevisiae deletion strains, locus YNL183C, strain NPR1, stronger effect = lower value 1.01 | S. cerevisiae deletion strains, locus YNL207W, strain RIO2, stronger effect = lower value 0.978 | S. cerevisiae deletion strains, locus YNL222W, strain SSU72, stronger effect = lower value 0.973 | S. cerevisiae deletion strains, locus YNL307C, strain MCK1 (second series), stronger effect = lower value 0.989 | S. cerevisiae deletion strains, locus YOL078W, strain AVO1, stronger effect = lower value 0.974 | S. cerevisiae deletion strains, locus YOL136C, strain PFK27, stronger effect = lower value 0.968 | S. cerevisiae deletion strains, locus YOR061W, strain CKA2, stronger effect = lower value 1 | S. cerevisiae deletion strains, locus YOR119C, strain RIO1, stronger effect = lower value 1.07 | S. cerevisiae deletion strains, locus YOR231W, strain MKK1, stronger effect = lower value 0.92 | S. cerevisiae deletion strains, locus YOR329C, strain SCD5, stronger effect = lower value 0.967 | S. cerevisiae deletion strains, locus YPL031C, strain PHO85, stronger effect = lower value 0.978 | S. cerevisiae deletion strains, locus YPL153C, strain RAD53, stronger effect = lower value 0.991 | S. cerevisiae deletion strains, locus YPL204W, strain HRR25, stronger effect = lower value 0.959 | S. cerevisiae deletion strains, locus YPL209C, strain IPL1, stronger effect = lower value 0.973 | S. cerevisiae deletion strains, locus YPR025C, strain CCL1, stronger effect = lower value 0.968 | S. cerevisiae deletion strains, locus YPR106W, strain ISR1, stronger effect = lower value 0.99 | S. cerevisiae deletion strains, locus YPR111W, strain DBF20, stronger effect = lower value 1 | S. cerevisiae deletion strains, strain NNK1, stronger effect = lower value 0.975 | S. cerevisiae deletion strains, strain TSCII, stronger effect = lower value 0.975
